Reference: PubChem BioAssay
Inconclusive results are not listed. Active and inactive are the calls of the source.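 How the source made its calls, unless noted: active means normalized viability below 100% at a tested concentration; inactive means the rest.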 Where a SMILES comes first, the peptide text is derived from it. The star is where a group is joined. Cbz = O=C(OCc1ccccc1)*

Key:
[1] = growth inhibition of DIPG glioma cells, dose response, cell-based, SU-DIPG-XVII, MIPE5.0, CellTiter-Glo, qHTS (AID 1347060; cut-off not given, nearly all actives have AC50 up to about 26 µM;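 further: cells exposed to compound for 48 hours before viability readout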); conditions: SU-DIPG-XVII viability, CellTiter-Glo ATP luminescence
[2] = growth inhibition of DIPG glioma cells, dose response, cell-based, JHH-DIPG-1, MIPE4.0, CellTiter-Glo, qHTS (AID 1347062; cut-off not given, nearly all actives have AC50 up to about 27 µM;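 on AC50: cells exposed to compound for two days before readout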); conditions: JHH-DIPG-1 viability, CellTiter-Glo ATP luminescence
[3] = growth inhibition of DIPG glioma cells, dose response, cell-based, SU-DIPG-IV, MIPE4.0, CellTiter-Glo, qHTS (AID 1347063; cut-off not given, nearly all actives have AC50 up to about 30 µM;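 further: compound exposure lasted 48 hours before the viability readout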); conditions: SU-DIPG-IV viability, CellTiter-Glo ATP luminescence
[4] = growth inhibition of DIPG glioma cells, dose response, cell-based, SU-DIPG-XIII, MIPE5.0, CellTiter-Glo, qHTS (AID 1347064; cut-off not given, nearly all actives have AC50 up to about 23 µM;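 further: cells exposed to compound for 48 hours before the viability read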); conditions: SU-DIPG-XIII viability, CellTiter-Glo ATP luminescence
[5] = viability loss in pontine glioma line – cell-based, SU-DIPG-XXV, MIPE5.0, CellTiter-Glo, qHTS, dose response (AID 1347065; cut-off not given, nearly all actives have AC50 up to about 26 µM;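 further: cells exposed to compound for 48 hours before ATP readout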); conditions: CellTiter-Glo ATP luminescence
[6] = SU-DIPG-VI glioma cell viability, MIPE4.0 library, CellTiter-Glo luminescence, qHTS (AID 1347066; cut-off not given, nearly all actives have AC50 up to about 30 µM;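 further: cells exposed to compound for 48 hours before readout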); conditions: CellTiter-Glo ATP luminescence
[7] = growth inhibition of DIPG glioma cells, dose response, cell-based, SU-DIPG-XIII, MIPE4.0, CellTiter-Glo, qHTS (AID 1347061; cut-off not given, nearly all actives have AC50 up to about 37 µM;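 further: cells exposed to compound for 48 hours before readout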); conditions: SU-DIPG-XIII viability, CellTiter-Glo ATP luminescence
[8] = JHH-DIPG-1 glioma cell viability, MIPE5.0 library, CellTiter-Glo luminescence, qHTS (AID 1347067; cut-off not given, nearly all actives have AC50 up to about 26 µM;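 further: cells exposed to compound for 48 hours before readout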); conditions: JHH-DIPG-1 glioma viability, CellTiter-Glo ATP luminescence
[9] = SU-DIPG-XXV glioma cell viability, MIPE5.0 library, qHTS (AID 1347068; cut-off not given, nearly all actives have IC50 up to about 30 µM;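 further: cells exposed to compound for 48 hours before viability readout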)
[10] = sensitizers of A549 cells to miR-34 induction, primary screen, imaging, A549 dox-inducible miR-34, nuclei and caspase counts (AID 1347080;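 active means compounds whose cell count with miR-34 switched on is under 0.7 times the count with it off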); conditions: A549 miR-34 inducible, Hoechst nuclei count, 48 h
[11] = modifiers of HSF1 nuclear foci, imaging, Selleck Cancer Library (AID 1347162; in the data active means plate-normalised HSF1 focus index below about 0.46); conditions: human cells, at 10 µM; SSMD: measured here: HSF1 foci SSMD mean; cell count: measured here: cell number; plate-normalised HSF1 focus index: stronger effect = lower value
[12] = survival rescue of mitochondrial mutant cells in low glucose, primary screen, MELAS cybrids, Rieske KO mouse fibroblasts, CellTiter-Glo (AID 1508586;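 active means mean z-score across replicates of 1.96 or higher in either the MELAS or the Rieske mutant cell line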;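 further: z relative to plate mean and SD of compound and empty wells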)
[13] = ovarian cancer cell viability with rucaparib, profiling panel, oncology-focused library, rucaparib conditional (AID 1508598); conditions: patient-derived ovarian cancer cells, CellTiter-Glo viability, 144 h, stronger effect = lower value
[14] = stronger effect = lower value, cell number ratio, induced over uninduced
[15] = measured here: relative caspase fold change +Dox/-Dox
[16] = measured here: total cells with miR-34 induction, stronger effect = lower value
[17] = measured here: total cells without miR-34 induction

Cc1nc(NC(=O)N2CCC[C@H]2C(N)=O)sc1-c1csc(C(C)(C)C)n1
active: AC50 [1] 11800 nM | AC50 [2] 4690 nM | AC50 [3] 2960 nM | AC50 [4] 7420 nM | AC50 [5] 4680 nM | AC50 [6] 9350 nM

C=C1C(=O)OC2/C=C(/C)CC/C=C(/C)CCC12 (centres undefined)
active: AC50 [1] 20900 nM | AC50 [5] 18600 nM | AC50 [8] 16600 nM
inactive: outcome [7]

CC(C)C[C@@H](C=O)NC(=O)[C@H](CC(C)C)NC(=O)[C@H](CC(C)C)NC(=O)OCc1ccccc1 (Cbz-Leu-Leu-Leu-aldehyde)
638: cell count [10, 16]
1.23: fold change [10, 15]
595: cell count [10, 17]
inactive: fold change [10, 14] 1.07 | plate-normalised HSF1 focus index [11] 1.43
7.09: SSMD [11]
6800: cell count [11]
active: AC50 [1] 468 nM | AC50 [2] 166 nM | AC50 [3] 148 nM | AC50 [4] 59 nM | AC50 [5] 148 nM | AC50 [6] 296 nM | AC50 [8] 468 nM | IC50 [9] 263 nM

Cc1cnc(Nc2cccc(CN3CCOCC3)c2)nc1Nc1cccc(S(=O)(=O)NC(C)(C)C)c1
active: AC50 [1] 332 nM | AC50 [2] 7430 nM | AC50 [3] 5260 nM | AC50 [4] 2950 nM | AC50 [5] 1180 nM | AC50 [6] 14800 nM | AC50 [8] 2350 nM

O=C(Cc1ccc(-c2ccc(OCCN3CCOCC3)cc2)cn1)NCc1ccccc1
-0.489: z-score ([12]; Rieske KO mouse fibroblast survival, CellTiter-Glo 72 h)
active: AC50 [1] 118 nM | AC50 [2] 59 nM | AC50 [3] 11.8 nM | AC50 [4] 661 nM | AC50 [5] 118 nM | AC50 [6] 1050 nM | AC50 [8] 132 nM | IC50 [9] 525 nM | viability ([13]; at 0.00488 µM, OCI-P5x cells, without rucaparib) 96.7% | viability ([13]; at 0.0195 µM, OCI-C5x cells, without rucaparib) 58.9% | viability ([13]; at 0.0195 µM, OCI-P5x cells, with rucaparib 20 µM, 100% = cells with rucaparib alone) 85.3% | viability ([13]; at 0.0195 µM, OCI-P5x cells, without rucaparib) 29.6% | viability ([13]; at 0.0781 µM, OCI-C5x cells, with rucaparib 10 µM, 100% = cells with rucaparib alone) 62.9% | viability ([13]; at 0.0781 µM, OCI-C5x cells, without rucaparib) 50.7% | viability ([13]; at 0.0781 µM, OCI-P5x cells, with rucaparib 20 µM, 100% = cells with rucaparib alone) 69.5% | viability ([13]; at 0.0781 µM, OCI-P5x cells, without rucaparib) 23.9% | viability ([13]; at 0.313 µM, OCI-C5x cells, with rucaparib 10 µM, 100% = cells with rucaparib alone) 40.7% | viability ([13]; at 0.313 µM, OCI-C5x cells, without rucaparib) 33.9% | viability ([13]; at 0.313 µM, OCI-P5x cells, with rucaparib 20 µM, 100% = cells with rucaparib alone) 58.7% | viability ([13]; at 0.313 µM, OCI-P5x cells, without rucaparib) 18.5% | viability ([13]; at 1.25 µM, OCI-C5x cells, with rucaparib 10 µM, 100% = cells with rucaparib alone) 46.4% | viability ([13]; at 1.25 µM, OCI-C5x cells, without rucaparib) 34.1% | viability ([13]; at 1.25 µM, OCI-P5x cells, with rucaparib 20 µM, 100% = cells with rucaparib alone) 58.9% | viability ([13]; at 1.25 µM, OCI-P5x cells, without rucaparib) 17.4% | viability ([13]; at 5 µM, OCI-C5x cells, with rucaparib 10 µM, 100% = cells with rucaparib alone) 50.3% | viability ([13]; at 5 µM, OCI-C5x cells, without rucaparib) 32.6% | viability ([13]; at 5 µM, OCI-P5x cells, with rucaparib 20 µM, 100% = cells with rucaparib alone) 49.4% | viability ([13]; at 5 µM, OCI-P5x cells, without rucaparib) 15.3%
inactive: fold change [10, 14] 1.21 | plate-normalised HSF1 focus index [11] 1.14 | z-score ([12]; MELAS cybrid survival, CellTiter-Glo 48 h, stronger effect = higher value) 1.14 | viability ([13]; at 0.000305 µM, OCI-C5x cells, with rucaparib 10 µM, 100% = cells with rucaparib alone) 106% | viability ([13]; at 0.000305 µM, OCI-C5x cells, without rucaparib) 114% | viability ([13]; at 0.000305 µM, OCI-P5x cells, with rucaparib 20 µM, 100% = cells with rucaparib alone) 109% | viability ([13]; at 0.000305 µM, OCI-P5x cells, without rucaparib) 106% | viability ([13]; at 0.00122 µM, OCI-C5x cells, with rucaparib 10 µM, 100% = cells with rucaparib alone) 111% | viability ([13]; at 0.00122 µM, OCI-C5x cells, without rucaparib) 124% | viability ([13]; at 0.00122 µM, OCI-P5x cells, with rucaparib 20 µM, 100% = cells with rucaparib alone) 108% | viability ([13]; at 0.00122 µM, OCI-P5x cells, without rucaparib) 108% | viability ([13]; at 0.00488 µM, OCI-C5x cells, with rucaparib 10 µM, 100% = cells with rucaparib alone) 112% | viability ([13]; at 0.00488 µM, OCI-C5x cells, without rucaparib) 109% | viability ([13]; at 0.00488 µM, OCI-P5x cells, with rucaparib 20 µM, 100% = cells with rucaparib alone) 105% | viability ([13]; at 0.0195 µM, OCI-C5x cells, with rucaparib 10 µM, 100% = cells with rucaparib alone) 101%
1530: cell count [10, 16]
6240: cell count [11]
1260: cell count [10, 17]
0.488: fold change [10, 15]
2.71: SSMD [11]

Cc1ccc(Nc2cc(-c3cccc(N4C(=O)c5ccccc5C4=O)c3)ncn2)cc1NS(C)(=O)=O
inactive: outcome [2]
active: AC50 [1] 20900 nM | AC50 [3] 18700 nM
